Inconclusive results are not listed. Calls of active or inactive are those of the source. Rule for the calls: active = hit-call score of the fitted dose curve at least 0.9, where 1 is the maximum; inconclusive = response in the unintended direction; inactive = score below 0.9.
System: Sodium/Iodide Symporter (NIS), SLC5A5 (gene 6528)
Assay: CPHEA_Stoker_NIS_Inhibition_RAIU: CPHEA's Radioactive Iodide Uptake (RAIU) Assay for Sodium/Iodide Symporter (NIS) Inhibition, Stoker and Laws Labs (AID 2283841)
Method: CPHEA_Stoker_NIS is a cell-based, single-readout assay that uses hNIS-HEK293T-EPA, a novel human kidney cell line expressing human NIS, with measurements taken at 2 hours after chemical dosing in a 96-well plate. This radioactive iodide uptake (RAIU) assay is used to identify inhibitors of NIS-mediated iodide uptake. A parallel cytoxicity assay (Cell Titer Glo, Promega) was also run in the same cell line.CPHEA_Stoker_NIS_Inhibition_RAIU is one of 2 assay components measured from the CPHEA_Stoker_NIS assay. It is designed to make measurements of radioactive substrate uptake to understand transporter function, as detected with 125-i signals by MicroBeta radioactivity plate reader technology.Data from the assay component CPHEA_Stoker_NIS_Inhibition_RAIU was analyzed at the endpoint, CPHEA_Stoker_NIS_Inhibition_RAIU, in the positive analysis fitting direction relative to DMSO as the negative control and baseline of activity. Measures of radioactive substrate uptake for loss-of-signal activity can be used to understand the effects on transporter function at the pathway level as they relate to the sodium-iodide symporter, gene SLC5A5. To generalize the intended target to other relatable targets, this assay endpoint is annotated to the transporter intended target family, where the subfamily is sodium-iodide symporter (NIS).
hNIS-HEK293T-EPA cells were seeded with a MultiFlo FX dispenser (BioTek, Winooski, VT) into ScintiPlate-96 microplates (Perkin Elmer, Waltham, MA) at a density of 4.0x10^4 cells per well in 200uL growth media and incubated for 40 hours before experimentation. On day of the assay, carrier-free 125I (Perkin-Elmer, Waltham, MA; specific activity: 17.4Ci/mg) was diluted with Hanks' balanced salt solution (Sigma, St. Louis, MO) supplemented with 10mM HEPES (uptake buffer; pH 7.4) at 5uCi/mL (288pg 125I/mL uptake buffer; 2.30nM). The assay was initiated by washing cells twice with 200uL uptake buffer using a 96-well Tecan HydroSpeed plate washer (Tecan, Mannedorf, Switzerland). Uptake buffer (59.7uL) was then added back to each well. Chemical samples (350nL at 200X) were administered using the HDR tool as previously described to achieve a 1X chemical/0.5% final DMSO concentration with subsequent addition of 10uL of 125I dilution (final [125I]: 329pM; 2.88pg/well) for a final reaction volume of 70uL/well. Cells were incubated at room temperature for 2 hours and then washed twice with 200uL ice cold uptake buffer. All uptake buffer was aspirated from wells, plates were sealed, and read on a MicroBeta2 plate reader (Perkin Elmer, Waltham, MA) using a detection protocol to measure CPM corresponding to intracellular 125I concentration. Each chemical concentration (0.001, 0.01, 0.1, 1.0, 10, and 100uM) was assayed in triplicate with three independent biological replicate plates (3 sequential cell passages). Additionally, a concentration response of NaClO4 (0.001, 0.01, 0.1, 1.0, 10, and 100uM) served as a positive control inhibition curve on each RAIU assay plate. DMSO control wells were assayed on each plate as a measure of maximum iodide uptake for normalization and determination of intra- and inter-assay variation. (Toxicol In Vitro, 2017, 40:66-78).

outcome, inactive:
O=[N+]([O-])c1ccc(O)cc1C(F)(F)F
COc1ccc(N=Nc2cc(C)c(N=Nc3ccc(S(=O)(=O)O)cc3)cc2OC)cc1
Clc1ccc(C(c2ccccc2Cl)C(Cl)Cl)cc1 (stereo not drawn)
CCCCCCC(=O)c1ccccc1
Cc1ccc(S(=O)(=O)Oc2ccc(N=Nc3ccc(-c4ccc(N=Nc5c(O)ccc6cc(S(=O)(=O)O)cc(S(=O)(=O)O)c56)c(C)c4)cc3C)cc2)cc1
O=C(c1ccccc1)C(O)c1ccccc1 (stereo not drawn)
CCCCCCCCSCCO
OCC#CCO
CCCCCCCCC=CCCCCCCCC1=NCCN1CCO
CCc1cc(C(C)(C)C)c(O)c(C(C)(C)C)c1
CCOC(=O)[C@@H](C)Oc1ccc(Oc2nc3ccc(Cl)cc3o2)cc1
c1ccc(Oc2ccccc2)cc1
OC[C@H]1O[C@@H]2O[C@H]3[C@H](O)[C@@H](O)[C@@H](O[C@H]4[C@H](O)[C@@H](O)[C@@H](O[C@H]5[C@H](O)[C@@H](O)[C@@H](O[C@H]6[C@H](O)[C@@H](O)[C@@H](O[C@H]7[C@H](O)[C@@H](O)[C@@H](O[C@H]8[C@H](O)[C@@H](O)[C@@H](O[C@H]9[C@H](O)[C@@H](O)[C@@H](O[C@H]1[C@H](O)[C@H]2O)O[C@@H]9CO)O[C@@H]8CO)O[C@@H]7CO)O[C@@H]6CO)O[C@@H]5CO)O[C@@H]4CO)O[C@@H]3CO
CCCCCC(C=O)=Cc1ccccc1
O=c1c(O)c(-c2ccc(O)cc2)oc2cc(O)cc(O)c12
CCCCCCCCCCCCN1CCCCCC1=O
BrCc1cccc(Oc2ccccc2)c1
CCc1cc(Cc2cc(CC)cc(C(C)(C)C)c2O)c(O)c(C(C)(C)C)c1
C=C(C)C(=O)OCCOC1CC2CC1C1C=CCC21 (stereo not drawn)
CCOc1ccc(N=Nc2ccc(C=Cc3ccc(N=Nc4ccc(OCC)cc4)cc3S(=O)(=O)O)c(S(=O)(=O)O)c2)cc1
C=C1CC[C@H](O)C/C1=C/C=C1\CCC[C@]2(C)[C@@H]([C@H](C)/C=C/[C@H](C)C(C)C)CC[C@@H]12
CCCCCCCCc1ccc(S(=O)(=O)O)cc1
O=C(CC(=O)c1ccccc1)c1ccccc1
CC(CN=Cc1ccccc1O)N=Cc1ccccc1O (stereo not drawn)
CCCCCCCCCCCCCCN(CCO)CCO

AC50, active:
CCCCC(CC)COC(=O)c1ccc(O)cc1 (stereo not drawn) 10.4 µM
C[C@H]1O[C@@H](O[C@H]2[C@@H](O)C[C@H](O[C@H]3[C@@H](O)C[C@H](O[C@H]4CC[C@@]5(C)[C@H](CC[C@@H]6[C@@H]5C[C@@H](O)[C@]5(C)[C@@H](C7=CC(=O)OC7)CC[C@]65O)C4)O[C@@H]3C)O[C@@H]2C)C[C@H](O)[C@@H]1O 1.12 µM
[O-]n1ccccc1=S.[O-]n1ccccc1=S.[Zn+2] 18.1 µM

Reference: PubChem BioAssay (EPA / NIEHS)
